Assay results as given in PubChem BioAssay AID1159580 (chemical genetic matrix, 2015).
Screen size: about 5,500 compounds; about 2,000 (36%) were called active. Another 18% or so got no clear call; they are omitted. No stated cut-off is given here; in the data, active means normalized growth mostly below about 0.91 (no sharp cut-off); inconclusive means no clear call, values can overlap the other calls; inactive means mostly above about 0.92. The list shows a part of the results.

Assay: chemical genetic growth profiling, strain panel (AID 1159580);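 further: tested at 20 µM; growth read once vehicle control cultures reached saturation at 30 °C; 1 = growth at the plate median or of vehicle wells; lower values mean less growth of the strain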
Conditions: growth OD

Measured: normalized growth

COc1ccc2c(c1)OC1(O)COc3cc(OC)c(OC)cc3C1=C2 (configuration not stated)
active: S. cerevisiae deletion strains, locus YNL307C, strain MCK1, hits give low values 0.848
inactive: S. cerevisiae deletion strains, locus YJR075W, strain HOC1, hits give low values 0.956 | S. cerevisiae deletion strains, locus YKL009W, strain mrt4, hits give low values 0.965 | S. cerevisiae deletion strains, locus YKL068W, hits give low values 0.99 | S. cerevisiae deletion strains, locus YKL085W, strain MDH1 (second series), hits give low values 0.98 | S. cerevisiae deletion strains, locus YKL085W, strain MDH1, hits give low values 0.98 | S. cerevisiae deletion strains, locus YKL160W, strain elf1, hits give low values 1 | S. cerevisiae deletion strains, locus YKL190W, strain CNB1, hits give low values 1.01 | S. cerevisiae deletion strains, locus YKR001C, strain vps1, hits give low values 0.949 | S. cerevisiae deletion strains, locus YKR026C, strain gcn3, hits give low values 0.974 | S. cerevisiae deletion strains, locus YKR091W, strain srl3, hits give low values 0.979 | S. cerevisiae deletion strains, locus YLL001W, strain dnm1, hits give low values 0.944 | S. cerevisiae deletion strains, locus YLL026W, hits give low values 0.985 | S. cerevisiae deletion strains, locus YLL041C, strain sdh2, hits give low values 0.987 | S. cerevisiae deletion strains, locus YLR027C, strain aat2, hits give low values 0.985 | S. cerevisiae deletion strains, locus YLR039C, strain RIC1, hits give low values 0.974 | S. cerevisiae deletion strains, locus YLR058C, strain SHM2, hits give low values 1 | S. cerevisiae deletion strains, locus YLR102C, strain apc9, hits give low values 0.99 | S. cerevisiae deletion strains, locus YLR113W, strain HOG1, hits give low values 0.939 | S. cerevisiae deletion strains, locus YLR221C, strain rsa3, hits give low values 0.96 | S. cerevisiae deletion strains, locus YLR258W, strain gsy2, hits give low values 0.986 | S. cerevisiae deletion strains, locus YLR262C, strain YPT6 (second series), hits give low values 0.926 | S. cerevisiae deletion strains, locus YLR262C, strain YPT6, hits give low values 0.961 | S. cerevisiae deletion strains, locus YLR268W, strain sec22, hits give low values 0.96 | S. cerevisiae deletion strains, locus YLR320W, strain mms22, hits give low values 0.925 | S. cerevisiae deletion strains, locus YLR330W, strain CHS5, hits give low values 0.997 | S. cerevisiae deletion strains, locus YLR342W, strain FKS1 (second series), hits give low values 0.91 | S. cerevisiae deletion strains, locus YLR342W, strain FKS1, hits give low values 0.976 | S. cerevisiae deletion strains, locus YLR357W, strain rsc2, hits give low values 0.983 | S. cerevisiae deletion strains, locus YLR370C, strain arc18, hits give low values 0.985 | S. cerevisiae deletion strains, locus YLR371W, strain rom2, hits give low values 0.99 | S. cerevisiae deletion strains, locus YLR384C, strain iki3, hits give low values 0.985 | S. cerevisiae deletion strains, locus YLR418C, strain cdc73, hits give low values 0.955 | S. cerevisiae deletion strains, locus YML016C, strain PPZ1, hits give low values 1.01 | S. cerevisiae deletion strains, locus YML032C, strain rad52, hits give low values 0.957 | S. cerevisiae deletion strains, locus YML120C, strain ndi1, hits give low values 0.989 | S. cerevisiae deletion strains, locus YML124C, strain tub3, hits give low values 0.986 | S. cerevisiae deletion strains, locus YMR058W, strain fet3, hits give low values 0.978 | S. cerevisiae deletion strains, locus YMR078C, strain ctf18, hits give low values 0.98 | S. cerevisiae deletion strains, locus YMR125W, strain sto1, hits give low values 0.985 | S. cerevisiae deletion strains, locus YMR129W, hits give low values 0.977 | S. cerevisiae deletion strains, locus YMR205C, strain PFK2, hits give low values 0.954 | S. cerevisiae deletion strains, locus YMR223W, strain ubp8, hits give low values 0.951 | S. cerevisiae deletion strains, locus YMR231W, strain pep5, hits give low values 0.983 | S. cerevisiae deletion strains, locus YMR263W, strain SAP30, hits give low values 1.01 | S. cerevisiae deletion strains, locus YMR307W, strain GAS1, hits give low values 0.984 | S. cerevisiae deletion strains, locus YNL067W, strain RPL9B, hits give low values 0.998 | S. cerevisiae deletion strains, locus YNL071W, strain lat1, hits give low values 0.945 | S. cerevisiae deletion strains, locus YNL128W, strain TEP1, hits give low values 1.02 | S. cerevisiae deletion strains, locus YNL153C, strain GIM3, hits give low values 1.03 | S. cerevisiae deletion strains, locus YNL183C, strain NPR1, hits give low values 0.892 | S. cerevisiae deletion strains, locus YNL209W, strain ssb2, hits give low values 0.993 | S. cerevisiae deletion strains, locus YNL233W, strain BNI4, hits give low values 0.971 | S. cerevisiae deletion strains, locus YNL248C, strain rpa49, hits give low values 0.996 | S. cerevisiae deletion strains, locus YNL250W, strain rad50, hits give low values 0.998 | S. cerevisiae deletion strains, locus YNL271C, strain bni1, hits give low values 0.98 | S. cerevisiae deletion strains, locus YNL298W, strain CLA4, hits give low values 0.98 | S. cerevisiae deletion strains, locus YNL322C, strain KRE1 (second series), hits give low values 0.991 | S. cerevisiae deletion strains, locus YNL322C, strain KRE1, hits give low values 1 | S. cerevisiae deletion strains, locus YNR049C, strain mso1, hits give low values 0.992 | S. cerevisiae deletion strains, locus YNR052C, strain pop2, hits give low values 0.98 | S. cerevisiae deletion strains, locus YOL006C, strain TOP1, hits give low values 0.945 | S. cerevisiae deletion strains, locus YOL012C, strain htz1 0.969 | S. cerevisiae deletion strains, locus YOL147C, strain pex11, hits give low values 0.986 | S. cerevisiae deletion strains, locus YOR001W, strain rrp6, hits give low values 0.915 | S. cerevisiae deletion strains, locus YOR061W, strain CKA2, hits give low values 1.01 | S. cerevisiae deletion strains, locus YOR069W, strain VPS5, hits give low values 1.01 | S. cerevisiae deletion strains, locus YOR070C, strain gyp1, hits give low values 0.985 | S. cerevisiae deletion strains, locus YOR080W, strain dia2, hits give low values 0.97 | S. cerevisiae deletion strains, locus YOR083W, strain WHI5, hits give low values 0.982 | S. cerevisiae deletion strains, locus YOR106W, strain vam3, hits give low values 0.995 | S. cerevisiae deletion strains, locus YOR136W, strain idh2, hits give low values 0.975 | S. cerevisiae deletion strains, locus YOR144C, strain elg1, hits give low values 0.987 | S. cerevisiae deletion strains, locus YOR184W, strain ser1, hits give low values 0.899 | S. cerevisiae deletion strains, locus YOR231W, strain MKK1, hits give low values 0.92 | S. cerevisiae deletion strains, locus YOR265W, strain rbl2, hits give low values 0.982 | S. cerevisiae deletion strains, locus YOR270C, strain vph1, hits give low values 0.904 | S. cerevisiae deletion strains, locus YOR290C, strain snf2, hits give low values 0.998 | S. cerevisiae deletion strains, locus YOR316C, strain cot1, hits give low values 0.996 | S. cerevisiae deletion strains, locus YPL051W, strain arl3, hits give low values 0.949 | S. cerevisiae deletion strains, locus YPL055C, strain LGE1, hits give low values 1.02 | S. cerevisiae deletion strains, locus YPL078C, strain atp4, hits give low values 0.999 | S. cerevisiae deletion strains, locus YPL106C, strain sse1, hits give low values 0.991 | S. cerevisiae deletion strains, locus YPL240C, strain hsp82, hits give low values 0.988 | S. cerevisiae deletion strains, locus YPL241C, strain CIN2, hits give low values 1 | S. cerevisiae deletion strains, locus YPL256C, strain CLN2, hits give low values 0.902 | S. cerevisiae deletion strains, locus YPR119W, strain clb2, hits give low values 0.983 | S. cerevisiae deletion strains, locus YPR141C, strain kar3, hits give low values 0.994 | S. cerevisiae deletion strains, locus YPR163C, strain tif3, hits give low values 0.983 | S. cerevisiae deletion strains, locus YPR167C, strain met16, hits give low values 0.984 | S. cerevisiae deletion strains, strain wtn01, hits give low values 0.981 | S. cerevisiae strains, strain wild type, hits give low values 0.987
